Source: PubChem BioAssay (Fisher Drug Discovery Resource Center)
mcGAS lum: cyclic GMP-AMP synthase inhibitors, mouse, primary biochemical chemiluminescence | Q8C6L5 | AID 1259399, 2018 | hit rate 0.15% among 160,000 | inhibition, % at 12.5 µM | recombinant cGAS, Kinase-Glo ATP depletion luminescence;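 also: 0% = negative control wells and 100% = reference inhibitor with no enzyme activity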
hcGAS inh: Primary biochemical luminescence assay for human cyclic GMP-AMP synthase inhibitors; AID 1259398, 2018; hit rate 0.081% among 290,000; recombinant h-cGAS, ATP depletion, Kinase-Glo luminescence; inhibition, % at 12.5 µM; Q8N884;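 also: 0% = vehicle reaction and 100% = reaction without DNA for no activity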
Target sequence (Q8N884 whole entry, looked up): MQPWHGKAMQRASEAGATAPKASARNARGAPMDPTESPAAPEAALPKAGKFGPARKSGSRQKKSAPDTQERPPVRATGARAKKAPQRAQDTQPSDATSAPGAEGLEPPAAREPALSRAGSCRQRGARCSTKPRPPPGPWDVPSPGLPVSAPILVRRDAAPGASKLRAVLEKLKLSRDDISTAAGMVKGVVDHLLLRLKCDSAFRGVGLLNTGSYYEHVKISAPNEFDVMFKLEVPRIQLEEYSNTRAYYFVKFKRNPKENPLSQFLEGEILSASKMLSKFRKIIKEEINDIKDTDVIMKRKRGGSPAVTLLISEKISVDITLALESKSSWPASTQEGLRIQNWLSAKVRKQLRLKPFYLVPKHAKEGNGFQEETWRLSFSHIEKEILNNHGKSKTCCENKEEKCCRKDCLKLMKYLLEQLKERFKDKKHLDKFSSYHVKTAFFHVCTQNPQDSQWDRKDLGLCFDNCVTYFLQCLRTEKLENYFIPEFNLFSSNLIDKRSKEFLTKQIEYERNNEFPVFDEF
NPYLR7 agonist: agonists of mosquito NPYLR7 receptor, primary screen, cell-based, Aedes aegypti, calcium fluorescence, mosquito biting behavior. hit rate 0.15% among 270,000. activation, % at 10 µM. HEK293T NPYLR7/Galpha15, GCaMP6s calcium fluorescence; in the data active = activation above about 40%;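 also: 0% = vehicle and 100% = reference agonist at the receptor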
* = called active by the depositor; . = no result shown; ! = not active in a repeat. Sampled rows, rich in hits. Any-hit rate of the full collection: about 0.3%. Rule as the data show it, unless noted: active = inhibition above about 40%; inactive = the rest.

SMILES | mcGAS lum | hcGAS inh | NPYLR7 agonist
O=C(Nc1ccc(Cl)cn1)c1[nH]ncc1[N+](=O)[O-] | . | 60* | 1
O=C(O)c1cc(O)c2c(O)c3c(O[C@H]4O[C@H](CO)[C@@H](O)[C@H](O)[C@H]4O)cccc3c(-c3c4cc(C(=O)O)cc(O)c4c(O)c4c(O[C@H]5O[C@H](CO)[C@@H](O)[C@H](O)[C@H]5O)cccc34)c2c1 | . | 42*! | -17
Cc1cc(O)c(CN2CCN(CCO)CC2)c2c1C(=O)/C(=C/c1cccc(Br)c1)O2 | 6 | -7 | 25
O=C1c2cccc3c([N+](=O)[O-])ccc(c23)C(=O)N1c1ccc([N+](=O)[O-])cc1 | -7 | -7 | 0
COc1ccc(C(C)(C)C)cc1S(=O)(=O)N(C)C1CCCCC1 | . | -6 | 0
COc1cccc(-c2nnc(SCc3ccc(C(=O)N4CCOCC4)cc3)n2-c2ccccc2C)c1 | -3 | -5 | 1
C#CCOCC(O)CN(Cc1ccc(F)cc1)Cc1ccc2c(c1)OCO2 (configuration not stated) | 77* | -4 | 9
CCN(CC)C(=O)C1CCCN(C(=O)CC(C)(C)CC(=O)O)C1 (configuration not stated) | . | 3 | 1
Cc1c(Cl)cccc1NC(=O)C(C#N)C(=O)COc1ccc(F)cc1 (configuration not stated) | -15 | -3 | 22
CCOC(=O)C1CCCN(C(=O)CC(c2cccc(OC)c2OC)c2c[nH]c3c(CC)cccc23)C1 (configuration not stated) | -7 | -8 | 17
COc1cc(C(=O)O)c(N)cc1OC(F)F | . | 4 | -5
CNc1cc(-c2ccc(CN)cn2)c2cc[nH]c2n1 | -10 | -2 | 24
O=C1SC(Nc2ccc(Br)cc2)C(=O)N1c1ccccc1 (configuration not stated) | -4 | -6 | 85*
CCCC1CCC(C(=O)Nc2nnc(SCC)s2)CC1 (configuration not stated) | -6 | -3 | 55*
CC(C)NC(=O)c1ccnc(-c2ccnc3[nH]ccc23)c1 | . | -4 | 0
CC(=O)N1CCCN(C(=O)C2CCC(=O)N(Cc3ccc(Cl)cc3)C2)CC1 (configuration not stated) | . | 3 | 0
O=C1c2cccc3c(C#Cc4ccccc4)ccc(c23)C(=O)N1c1ccccc1 | . | -8 | 5
CC(C)Cc1nc(C2(Cn3ccnc3)CC2)n(-c2ccccc2)n1 | . | -6 | .
CC(Oc1cccc(Cl)c1)C(=O)NCC1COC(C)(C)O1 (configuration not stated) | . | -14 | 1
CN(C)CCNC(=O)CCc1nnc(-c2ccc(C(F)(F)F)cc2)[nH]c1=O | . | -5 | 6
COc1ncc(-c2c(-c3ccccc3)ncn2CCCN2CCCC2)cn1 | . | -3 | .
CCN1C(=Cc2cc(C)[n+](CCOC)c(C)c2)Sc2ccccc21 | . | 4 | 124*
Clc1ccc(C2=Nc3ncnn3C(c3ccc(Cl)cc3)C2)cc1 (configuration not stated) | . | -7 | 8
N#CC(C#N)=C1C=C2CC(=NCc3ccccc3)CCC2CC1 (configuration not stated) | . | -4 | 36
O=C(O)c1csc(CSc2nnc(-c3ccncc3)n2-c2cccc(C(F)(F)F)c2)n1 | 1 | 1 | 49*
SMILES | mcGAS lum | hcGAS inh | NPYLR7 agonist
CCN1CCc2c(sc(NC(=O)CS(=O)(=O)c3ccccc3)c2-c2nc3ccccc3s2)C1 | -8 | -9 | 22
COc1c(Br)cc(Br)cc1/C=C(\C#N)c1nn(CCO)c(N)c1C#N | . | -6 | 5
COCc1cc(C)nc(OCC(=O)N/N=C\c2cc(Br)c(O)c(Br)c2)c1C#N | 0 | 0 | 1
COCc1c(Br)c(C)nc(OCC(=O)N/N=C\c2cc(I)c(O)c([N+](=O)[O-])c2)c1C#N | 83* | 33 | 7
CSc1nnc(SCc2cc(C)no2)s1 | -13 | -5 | 13
O=C1NC(=S)SC1=Cc1ccccc1Cl | . | 56* | 6
CC(C)N=c1c([N+](=O)[O-])nn(-c2ccc(Cl)cc2)n1O | -9 | -3 | 95*
O=C(O)Cc1cc(I)c(Oc2ccc(O)c(I)c2)c(I)c1 | 36 | -2 | 0
CCOC(=O)c1nc2ccccc2nc1N1CCN(C(=O)N2CCOCC2)CC1 | . | -6 | 52*
Oc1ccc(C=NNc2ccc(C(F)(F)F)cn2)cc1O | . | -1 | 0
O=C1NC(=NC2CCCC2)SC1=Cc1cc([N+](=O)[O-])ccc1N1CCCC1 | . | -5 | -3
CCCC(=O)NC(N)=Nc1nc(C)c2cc(C)ccc2n1 | -2 | -7 | -6
CC(C)(C)c1cnc(CSc2cnc(NC(=O)C3CCNCC3)s2)o1 | -11 | -4 | 60*
O=C(NCCC12CC3CC(CC(C3)C1)C2)c1ccc2c(=O)n3c(nc2c1)CCCCC3 | . | 3 | 6
CCC(C)N(Cc1ccc(OS(=O)(=O)CC)cc1)C(=O)Nc1ccc(F)cc1F (configuration not stated) | -6 | -7 | 5
COc1ccc(N2C(=O)CSC2c2cccc(NC(=O)c3ccc(Cl)cc3)c2)cc1 (configuration not stated) | -6 | -5 | -7
Cc1ccc2c(=O)c3ccccc3n(CCCN)c2c1C | . | 71* | -2
COc1ccc(S(=O)(=O)NC(C)c2ccncc2)cc1F (configuration not stated) | . | -15 | 2
C=CCOc1ccc(C=C(C#N)C(=O)c2ccc(OC)cc2)cc1 | 58* | 2 | 2
O=C(NCCSc1ccc(Cl)cc1)c1ccc2c(=O)n3c(nc2c1)CCC3 | . | 4 | 82*
COC(=O)c1nc2n(n1)-c1ccccc1S(=O)(=O)N2 | . | 57* | 13
Cc1ccccc1C1c2ccsc2CCN1CC(=O)N1CCCN(C(=O)c2cccc(Br)c2)CC1 (configuration not stated) | -3 | 1 | -2
CSCCC(C(=O)O)N1CS/C(=C2\C(=O)Nc3ccc(Br)cc32)C1=O (configuration not stated) | 11 | 10 | -7
COc1cccc2c1C(=O)c1ccccc1C2=O | -3 | 1 | -4
CCC(CC)C(=O)N1CCC(n2c(C)nc3ccc(F)cc32)CC1 | -5 | -3 | .
SMILES | mcGAS lum | hcGAS inh | NPYLR7 agonist
CON1C(=O)c2ccccc2NC12CCN(S(=O)(=O)Cc1ccccc1)CC2 | . | -7 | 0
O=C1c2ccc(-c3nc4ccccc4c(=O)o3)cc2C(=O)N1c1nc2ccccc2s1 | 45* | 33 | -8
CSCc1ccc(CNC(C)Cn2cc(C)cn2)o1 (configuration not stated) | . | -6 | 2
O=C(c1ccco1)N(Cc1cccnc1)Cc1nccn1Cc1cccc(C(F)(F)F)c1 | -6 | -6 | 0
Cc1cc(C)c(S(=O)(=O)NC2CC(C)(C)NC(C)(C)C2)c(C)c1 | . | 1 | 0
CSc1nnc2c(n1)OC(c1ccc(OC(=O)c3ccc(Br)cc3)cc1)Nc1ccccc1-2 (configuration not stated) | -5 | -3 | 46*
Cc1cc2c(=O)n(NC(=O)C(C)n3nc(C(F)F)c(Cl)c3C)c(C)nc2s1 (configuration not stated) | . | -10 | 5
O=C(OCN1C(=O)c2ccccc2C1=O)c1ccccc1 | . | -15 | 22
CCN1C(=Cc2ccc3cc(C)ccc3[n+]2CC)Sc2ccccc21 | . | 8 | 74*
CCOC(=O)[C@H]1C[C@]2(CCCCN(CCOC)C2=O)N(C(=O)c2ccc(F)cc2)[C@H]1c1ccco1 | -6 | -6 | 2
